These results are taken from PubChem BioAssay.

The source made the active and inactive calls.

Assay [1] deals with Plasmodium falciparum Sir2 (PF13_0152, Sir2A). The assay is described as follows: pfSir2 binders on small-molecule microarrays, primary screen, biochemical, small-molecule microarray, 635 nm fluorescence (AID 1098).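 Further: score merges spot fluorescence intensity with its signal-to-noise ratio.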 To be noted: small-molecule microarray binding, fluorescence 635 nm; higher = more signal.
Assay [2] in a line: small-molecule microarray binders of probe aDKK1, primary screen, biochemical, biotinylated probe, 635/667 nm fluorescence (AID 1099).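 Further: score merges 667nm spot fluorescence with signal to noise across triplicate slides; reference of the scale not given here.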 To be noted: higher = more signal.
A short description of assay [3]: small-molecule microarray binders of probe aCHRDL2, primary screen, biochemical, biotinylated probe, 635/667 nm fluorescence (AID 1100). To be noted: higher = more signal.
A short description of assay [4]: splicing luciferase reporter signal modulators, primary screen, spliceosome inhibition project, cell-based, HEK293, splice +/- reporter (AID 1101).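 Further: HEK293 cells carrying a splicing-competent luciferase reporter gene; test concentration not given here.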 The note with it: luminescence, 24 h, higher = more signal, called active from +8 up or from −8 down. (A reporter such as luciferase makes a cellular process visible.)
For assay [5], the target named is Fibroblast growth factor 10 (Homo sapiens) (UniProt O15520). Kind of assay: FGF10 binders on small-molecule microarrays, primary screen, biochemical, small-molecule microarray, 635 nm fluorescence (AID 1102). To be noted: FGF10 binding, fluorescence 635 nm, higher = more signal.
Chain of Fibroblast growth factor 10 (Homo sapiens) (O15520 whole entry, looked up): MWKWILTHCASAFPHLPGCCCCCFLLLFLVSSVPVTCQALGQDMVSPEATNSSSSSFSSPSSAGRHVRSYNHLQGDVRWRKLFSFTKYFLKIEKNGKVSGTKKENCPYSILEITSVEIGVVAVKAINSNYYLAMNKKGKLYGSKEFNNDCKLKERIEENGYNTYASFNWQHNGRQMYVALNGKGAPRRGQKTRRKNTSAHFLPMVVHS
Assay [6] concerns glycogen synthase kinase-3 (GSK3A per assay name; protocol says GSK3B). The assay is described as follows: GSK3 binders on small-molecule microarrays, primary screen, biochemical, small-molecule microarray, 635 nm fluorescence, GSK3A (AID 1103). Further: the record names both GSK3A and GSK3B. To be noted: small-molecule microarray binding, fluorescence 635 nm; higher = more signal.
The target of assay [7] is Epidermal growth factor receptor (Homo sapiens) (UniProt P00533). Kind of assay: EGFR binders on small-molecule microarrays, primary screen, biochemical, small-molecule microarray, 635 nm fluorescence (AID 1104).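 Further: score merges 667 nm emission intensity with spot signal to noise over triplicate slides.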 The note with it: EGFR binding, higher = more signal.
Chain of Epidermal growth factor receptor (Homo sapiens) (P00533 whole entry, looked up): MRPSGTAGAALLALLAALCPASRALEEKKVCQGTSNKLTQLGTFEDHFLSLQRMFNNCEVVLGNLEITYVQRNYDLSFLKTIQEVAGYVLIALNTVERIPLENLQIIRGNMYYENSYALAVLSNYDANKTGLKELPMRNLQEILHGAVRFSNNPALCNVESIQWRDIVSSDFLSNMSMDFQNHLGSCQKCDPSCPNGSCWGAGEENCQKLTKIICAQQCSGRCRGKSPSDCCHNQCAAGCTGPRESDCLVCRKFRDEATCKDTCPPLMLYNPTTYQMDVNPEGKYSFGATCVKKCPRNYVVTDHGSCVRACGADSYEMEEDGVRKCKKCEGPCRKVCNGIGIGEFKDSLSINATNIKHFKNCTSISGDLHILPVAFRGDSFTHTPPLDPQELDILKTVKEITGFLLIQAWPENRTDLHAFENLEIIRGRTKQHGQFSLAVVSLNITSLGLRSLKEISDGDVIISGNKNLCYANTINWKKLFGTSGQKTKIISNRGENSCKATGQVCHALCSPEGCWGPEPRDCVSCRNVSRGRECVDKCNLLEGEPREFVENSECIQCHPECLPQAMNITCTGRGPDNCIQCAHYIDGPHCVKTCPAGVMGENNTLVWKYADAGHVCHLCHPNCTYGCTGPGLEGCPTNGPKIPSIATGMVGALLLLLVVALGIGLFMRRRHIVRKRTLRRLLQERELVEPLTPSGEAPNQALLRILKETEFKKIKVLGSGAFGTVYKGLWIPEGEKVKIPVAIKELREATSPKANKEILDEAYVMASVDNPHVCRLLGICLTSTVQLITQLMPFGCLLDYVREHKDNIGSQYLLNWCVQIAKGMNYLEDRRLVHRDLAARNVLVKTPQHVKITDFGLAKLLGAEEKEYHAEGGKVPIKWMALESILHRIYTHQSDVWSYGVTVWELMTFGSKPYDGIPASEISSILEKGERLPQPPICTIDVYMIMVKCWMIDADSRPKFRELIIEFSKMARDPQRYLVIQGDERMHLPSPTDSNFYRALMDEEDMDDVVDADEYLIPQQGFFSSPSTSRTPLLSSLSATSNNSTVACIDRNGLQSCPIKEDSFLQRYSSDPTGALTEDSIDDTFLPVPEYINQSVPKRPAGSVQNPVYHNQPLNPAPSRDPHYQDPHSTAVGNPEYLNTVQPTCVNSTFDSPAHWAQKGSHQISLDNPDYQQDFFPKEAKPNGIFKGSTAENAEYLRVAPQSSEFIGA
The target in assay [8] is Follistatin-related protein 3 (Homo sapiens) (UniProt O95633). The assay is described as follows: FSTL3 binders on small-molecule microarrays, primary screen, biochemical, small-molecule microarray, 635 nm fluorescence (AID 1105).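 Further: score merges emission near 667 nm and signal to noise per printed spot across three slides.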 To be noted: FSTL3 binding, higher = more signal.
Chain of Follistatin-related protein 3 (Homo sapiens) (O95633 whole entry, looked up): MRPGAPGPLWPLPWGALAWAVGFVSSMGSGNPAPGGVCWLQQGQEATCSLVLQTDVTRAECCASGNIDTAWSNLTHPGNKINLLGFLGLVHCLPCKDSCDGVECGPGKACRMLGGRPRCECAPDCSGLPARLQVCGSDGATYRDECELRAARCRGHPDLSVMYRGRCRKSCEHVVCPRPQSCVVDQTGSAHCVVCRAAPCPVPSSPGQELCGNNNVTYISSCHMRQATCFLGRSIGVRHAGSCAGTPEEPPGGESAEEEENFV
The target in assay [9] is Dickkopf-related protein 1 (Homo sapiens) (UniProt O94907). Kind of assay: DKK1 binders on small-molecule microarrays, primary screen, biochemical, small-molecule microarray, 635 nm fluorescence scan (AID 1106).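 Further: score merges emission near 667 nm with signal to noise over three replicate slides.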 The note with it: DKK1 binding, higher = more signal.
Chain of Dickkopf-related protein 1 (Homo sapiens) (O94907 whole entry, looked up): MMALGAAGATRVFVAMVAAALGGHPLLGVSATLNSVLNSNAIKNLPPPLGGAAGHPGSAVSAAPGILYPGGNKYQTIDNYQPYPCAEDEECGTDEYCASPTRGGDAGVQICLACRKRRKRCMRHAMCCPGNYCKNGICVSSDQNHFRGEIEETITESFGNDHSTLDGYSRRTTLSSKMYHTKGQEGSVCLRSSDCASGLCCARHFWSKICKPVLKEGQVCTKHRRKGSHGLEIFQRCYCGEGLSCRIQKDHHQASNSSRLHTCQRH
Assay [10] deals with Inhibin beta A chain (activin A). Kind of assay: INHBA (activin A) binders on microarrays, primary screen, biochemical, small-molecule microarray, 635 nm fluorescence scan (AID 1107).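 Further: mouse activin A protein probed at 4.33 µg/mL on printed slides; score merges bound-protein fluorescence near 667 nm with spot signal-to-noise.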 To be noted: small-molecule microarray binding, higher = more signal.

Turning to `CCOc1cc(C(O)C2C=CC3C(=O)N(c4ccccc4)C(=O)C3N2Nc2ccccc2F)ccc1O` (stereo not given), the composite z-score in [1] is 1.53; in assay [2] it was 1.42; in assay [3], 0.762; in assay [5], 0.208; in assay [6], -0.186; in assay [7], 0.232. In addition, the composite z-score in assay [8] is -0.271; in assay [9], -0.344; in assay [10], 0.604. The z-score in [4] was 0.101 (inactive).
Turning to `CCCCC(O)C1C=CC2C(=O)N(c3ccccc3)C(=O)C2N1Nc1ccc([N+](=O)[O-])cc1` (stereo not given), the composite z-score came to 1.2 in [1]; 0.379 in assay [2]; 0.21 in assay [3]; 0.435 in assay [5]; 1.32 in [6]; 0.0456 in assay [7]. For the same compound, the values for the composite z-score in assay [8], in assay [9] and in assay [10] were 1.3, -0.105 and 0.329, respectively. In addition, the z-score in assay [4] was -0.846 (inactive).
For the compound `COc1ccc([Si](C)(C)[C@@H]2[C@@H](CC(=O)N3Cc4ccccc4C[C@H]3CO)O[C@]3(C(=O)N(Cc4ccc(N5CCOC5=O)cc4)c4ccccc43)[C@H]2C)cc1`, the composite z-score in assay [1] is 1.09; in assay [2], -0.115; in assay [3], -0.271; in assay [5], 0.723; in [6], 0.969; in assay [7], 0.916. The figures for the composite z-score in [8], in assay [9] and in assay [10] were 1.24, 0.945 and 1.03, respectively. The z-score in assay [4] is -1.36 (inactive).
On to `C=C(COC)C(=O)CC[C@@H](OC(C)=O)c1ccccc1OCCO`, for which the composite z-score in assay [1] was 1.29; in [2], -0.232; in assay [3], 0.313; in [5], 1.53; in [6], -0.0163; in assay [7], -0.0143. Further, the values for the composite z-score in assay [8], in assay [9] and in assay [10] were 0.209, -0.306 and 1.38, respectively. The z-score in assay [4] was 1.34 (inactive).
With `C[N+](C)(C)CCCC[C@@H]1NC(=O)[C@H]2C[C@@H](C(=O)NCCCCCNC(=O)CS)[C@@H](c3cccc(OCCO)c3)N2C1=O`, the composite z-score in assay [1] is 1.57; in assay [2] it was 0.242; in assay [3] it was 0.47; in [5], -0.166; in assay [6], 0.272; in [7], 0.412. The results for the composite z-score in assay [8], in assay [9] and in assay [10] were -0.664, 0.0501 and 0.761, respectively. In addition, the z-score in assay [4] was 1.12 (inactive).
With `CN1C(=O)C2C(C3CC3)C=C3CN(Cc4cccc(Cl)c4)[C@@H]([C@@H](O)Cc4ccccc4)C3C2C1=O` (stereo not given in full), the composite z-score is 1.11 in assay [1]; -0.217 in assay [2]; -0.534 in [3]; 0.939 in assay [5]; 1.13 in assay [6]; 0.621 in assay [7]. Moreover, the composite z-score in assay [8] is 0.961; in assay [9] it was 0.396; in assay [10] it was -0.262. The z-score in [4] was -1.32 (inactive).
With `C=C(CCCC)C(=O)CC[C@@H](OC(=O)c1ccccc1-c1ccccc1C(=O)O)c1ccccc1OCCO`, the composite z-score in assay [1] was 0.776; in assay [2], -0.286; in assay [3], -0.543; in assay [5] it was 1.27; in assay [6], -0.121; in assay [7], -0.215. For the same compound, the composite z-score in [8] amounted to 0.27; in assay [9] it was 0.373; in assay [10], 0.959. Besides, the z-score in assay [4] was 2.3 (inactive).
Turning to `C=CCC(OC(C)=O)[C@@H]1[C@@H](N(Cc2ccc(-c3cccc(C(F)(F)F)c3)o2)C(=O)Cc2ccc(F)cc2)c2cc(OCCCO)ccc2N1C(=O)Cc1ccc2ccccc2c1` (stereo not given in full), the composite z-score in assay [1] was -0.595; in [2] it was -0.341; in assay [3] it was 0.228; in assay [5] it was -0.195; in assay [6] it was -1.79; in assay [7], -0.676. Besides, the results for the composite z-score in assay [8], in assay [9] and in assay [10] were -0.511, -0.286 and 1.12, respectively. Also, the z-score in [4] is 0.705 (inactive).
For the compound `C=CCOC(=O)[C@H]1[C@@H]2C(=O)O[C@@H](c3ccccc3)[C@@H](c3ccccc3)N2[C@@H](c2ccc(OCCOC(=O)[C@H]3C[C@H]4C(=O)N[C@@H](CC(C)C)C(=O)N4[C@H]3c3ccc(O)cc3)cc2)[C@]12C(=O)Nc1ccccc12`, the composite z-score is 1.58 in assay [1]; 0.0955 in [2]; 0.202 in assay [3]; 1.47 in [5]; 1.34 in assay [6]; 1.41 in [7]. In addition, the composite z-score came to 1.4 in assay [8], 1.54 in [9] and 0.509 in assay [10]. In addition, the z-score in [4] was 0.119 (inactive).
`COCC(=C=CC[C@H](O)c1ccccc1OCCO)C[C@H](O)COCc1ccccc1`: the composite z-score is 1.54 in [1]; 0.132 in [2]; -0.316 in assay [3]; 1.49 in [5]; 0.342 in assay [6]; 0.335 in assay [7]. The composite z-score in assay [8] is 0.3; in [9], -0.06; in assay [10], 0.627. For the same compound, in assay [4], the z-score is -0.111 (inactive).
With `COCCCNC(=O)[C@@]1(CCS(=O)(=O)c2ccccc2)COC(c2ccc(OCCCO)cc2)=N1`, the composite z-score in assay [1] is 1.37; in [2], 1.56; in assay [3] it was 1.47; in assay [5] it was 0.946; in assay [6] it was 0.878; in [7], -0.318. Further, the composite z-score in assay [8] was -0.0346; in [9], -0.0211; in assay [10] it was 0.952. The z-score in assay [4] is 0.0749 (inactive).
As to `C=C(CCCC)/C(=C/C[C@H](OC(=O)c1ccncc1)c1ccc(OCCO)cc1)c1cnc2ccccc2c1`, the composite z-score is 1.47 in assay [1]; -0.107 in assay [2]; 0.164 in [3]; 0.898 in assay [5]; 0.829 in assay [6]; 0.776 in assay [7]. Also, the composite z-score in [8] is 1.45; in assay [9] it was 0.768; in [10] it was 1.36. Besides, the z-score in assay [4] is -0.0197 (inactive).
Turning to `O=C1O[C@@H](c2ccccc2)[C@@H](c2ccccc2)N2[C@@H](c3ccc(OCCO)cc3)[C@]3(C(=O)Nc4ccc(C#CCCO)cc43)[C@@H](C(=O)O)[C@H]12`, the composite z-score in assay [1] came to 1.81; in assay [2] it was 0.416; in [3] it was 1.17; in assay [5], 1.41; in assay [6] it was 0.746; in [7] it was 0.702. The values for the composite z-score in assay [8], in assay [9] and in [10] were 0.988, 0.151 and 1.34, respectively. In assay [4], the z-score was 0.362 (inactive).
Regarding `CN(C)CCCC[C@@H]1NC(=O)[C@@H]2C[C@H](C(=O)NCCCCCN)[C@H](c3cccc(OCCO)c3)N2C1=O`, the composite z-score in assay [1] is 0.789; in [2], -0.0024; in assay [3] it was -0.21; in assay [5] it was 0.824; in assay [6], 1.16; in assay [7], 0.428. For the same compound, the composite z-score was 0.567 in assay [8], 0.565 in assay [9] and -0.401 in [10]. The z-score in [4] was -1.66 (inactive).
`CCCCN1CC=CC23O[C@@H]4/C=C\CCCOC(=O)C4[C@H]2C(=O)N(C(CO)C(C)C)[C@@H]3C1=O` (stereo not given in full): the composite z-score in assay [1] was -0.459; in assay [2], -0.277; in assay [3], -0.179; in [5], -0.138; in assay [6], -0.115; in [7], 0.183. Besides, the composite z-score is -0.436 in [8], 0.323 in assay [9] and 1.21 in [10]. The z-score in assay [4] was 0.558 (inactive).
Turning to `COc1ccc(C(=O)Nc2ccc3c(c2)[C@@]2(O[C@H](CCO)[C@@H]([Si](C)(C)c4ccc(OC)cc4)[C@@H]2C)C(=O)N3Cc2ccccc2)cc1`, the composite z-score was 0.578 in assay [1]; -0.267 in [2]; 0.546 in [3]; 0.517 in [5]; 0.369 in [6]; 0.252 in [7]. The composite z-score in assay [8] turned out to be 0.527; in assay [9], 0.27; in [10] it was 1.17. For the same compound, the z-score in assay [4] is -4.86 (inactive).
